The whole screen tested about 5,500 compounds, of which about 2,000 (36%) were called active. Not shown: some 18% with an inconclusive outcome. Rule as the data show it: active = normalized growth mostly below about 0.91 (no sharp cut-off); inconclusive = no clear call, values can overlap the other calls; inactive = mostly above about 0.92. The list shows a part of the results.
Experiment: chemical genetic growth profiling, strain panel (AID 1159580);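 also: tested at 20 µM; growth read once vehicle control cultures reached saturation at 30 °C; 1 = growth at the plate median or of vehicle wells; lower values mean less growth of the strain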
Conditions: growth OD

Measured: normalized growth

Oc1cc(O)c2c(c1)O[C@H](c1ccc(O)c(O)c1)[C@H](O)C2
inactive: S. cerevisiae deletion strains, locus YJR043C, strain POL32, active compounds read low 1.07 | S. cerevisiae deletion strains, locus YJR066W, strain TOR1, active compounds read low 0.94 | S. cerevisiae deletion strains, locus YKL009W, strain mrt4, active compounds read low 0.972 | S. cerevisiae deletion strains, locus YKL068W, active compounds read low 0.979 | S. cerevisiae deletion strains, locus YKL085W, strain MDH1 (second series), active compounds read low 0.981 | S. cerevisiae deletion strains, locus YKL085W, strain MDH1, active compounds read low 0.981 | S. cerevisiae deletion strains, locus YKL160W, strain elf1, active compounds read low 1 | S. cerevisiae deletion strains, locus YKR001C, strain vps1, active compounds read low 1 | S. cerevisiae deletion strains, locus YKR026C, strain gcn3, active compounds read low 1 | S. cerevisiae deletion strains, locus YKR091W, strain srl3, active compounds read low 0.999 | S. cerevisiae deletion strains, locus YLL001W, strain dnm1, active compounds read low 0.994 | S. cerevisiae deletion strains, locus YLL026W, active compounds read low 1.01 | S. cerevisiae deletion strains, locus YLL041C, strain sdh2, active compounds read low 1.01 | S. cerevisiae deletion strains, locus YLR027C, strain aat2, active compounds read low 0.996 | S. cerevisiae deletion strains, locus YLR039C, strain RIC1, active compounds read low 1.08 | S. cerevisiae deletion strains, locus YLR058C, strain SHM2, active compounds read low 1.01 | S. cerevisiae deletion strains, locus YLR102C, strain apc9, active compounds read low 0.982 | S. cerevisiae deletion strains, locus YLR113W, strain HOG1, active compounds read low 1.02 | S. cerevisiae deletion strains, locus YLR221C, strain rsa3, active compounds read low 1.04 | S. cerevisiae deletion strains, locus YLR258W, strain gsy2, active compounds read low 1.01 | S. cerevisiae deletion strains, locus YLR262C, strain YPT6 (second series), active compounds read low 0.997 | S. cerevisiae deletion strains, locus YLR262C, strain YPT6, active compounds read low 1.06 | S. cerevisiae deletion strains, locus YLR268W, strain sec22, active compounds read low 0.979 | S. cerevisiae deletion strains, locus YLR320W, strain mms22, active compounds read low 1.05 | S. cerevisiae deletion strains, locus YLR330W, strain CHS5, active compounds read low 1.01 | S. cerevisiae deletion strains, locus YLR342W, strain FKS1 (second series), active compounds read low 1.04 | S. cerevisiae deletion strains, locus YLR342W, strain FKS1, active compounds read low 1.01 | S. cerevisiae deletion strains, locus YLR357W, strain rsc2, active compounds read low 0.992 | S. cerevisiae deletion strains, locus YLR370C, strain arc18, active compounds read low 1.01 | S. cerevisiae deletion strains, locus YLR371W, strain rom2, active compounds read low 0.975 | S. cerevisiae deletion strains, locus YLR384C, strain iki3, active compounds read low 0.995 | S. cerevisiae deletion strains, locus YLR418C, strain cdc73, active compounds read low 1.03 | S. cerevisiae deletion strains, locus YML016C, strain PPZ1, active compounds read low 0.992 | S. cerevisiae deletion strains, locus YML032C, strain rad52, active compounds read low 1.01 | S. cerevisiae deletion strains, locus YML120C, strain ndi1, active compounds read low 0.996 | S. cerevisiae deletion strains, locus YML124C, strain tub3, active compounds read low 0.992 | S. cerevisiae deletion strains, locus YMR058W, strain fet3, active compounds read low 1.02 | S. cerevisiae deletion strains, locus YMR078C, strain ctf18, active compounds read low 0.977 | S. cerevisiae deletion strains, locus YMR125W, strain sto1, active compounds read low 1 | S. cerevisiae deletion strains, locus YMR129W, active compounds read low 1 | S. cerevisiae deletion strains, locus YMR205C, strain PFK2, active compounds read low 1.03 | S. cerevisiae deletion strains, locus YMR223W, strain ubp8, active compounds read low 1 | S. cerevisiae deletion strains, locus YMR231W, strain pep5, active compounds read low 0.981 | S. cerevisiae deletion strains, locus YMR307W, strain GAS1, active compounds read low 1.22 | S. cerevisiae deletion strains, locus YNL067W, strain RPL9B, active compounds read low 0.971 | S. cerevisiae deletion strains, locus YNL071W, strain lat1, active compounds read low 1.01 | S. cerevisiae deletion strains, locus YNL183C, strain NPR1, active compounds read low 0.95 | S. cerevisiae deletion strains, locus YNL209W, strain ssb2, active compounds read low 0.994 | S. cerevisiae deletion strains, locus YNL233W, strain BNI4, active compounds read low 1.01 | S. cerevisiae deletion strains, locus YNL248C, strain rpa49, active compounds read low 1 | S. cerevisiae deletion strains, locus YNL250W, strain rad50, active compounds read low 0.937 | S. cerevisiae deletion strains, locus YNL271C, strain bni1, active compounds read low 0.984 | S. cerevisiae deletion strains, locus YNL298W, strain CLA4, active compounds read low 1.01 | S. cerevisiae deletion strains, locus YNL307C, strain MCK1, active compounds read low 0.977 | S. cerevisiae deletion strains, locus YNL322C, strain KRE1 (second series), active compounds read low 1.01 | S. cerevisiae deletion strains, locus YNL322C, strain KRE1, active compounds read low 1.01 | S. cerevisiae deletion strains, locus YNR049C, strain mso1, active compounds read low 1.01 | S. cerevisiae deletion strains, locus YNR052C, strain pop2, active compounds read low 0.991 | S. cerevisiae deletion strains, locus YOL006C, strain TOP1, active compounds read low 1.03 | S. cerevisiae deletion strains, locus YOL012C, strain htz1 1.18 | S. cerevisiae deletion strains, locus YOL147C, strain pex11, active compounds read low 0.998 | S. cerevisiae deletion strains, locus YOR001W, strain rrp6, active compounds read low 1.04 | S. cerevisiae deletion strains, locus YOR061W, strain CKA2, active compounds read low 0.998 | S. cerevisiae deletion strains, locus YOR069W, strain VPS5, active compounds read low 0.999 | S. cerevisiae deletion strains, locus YOR070C, strain gyp1, active compounds read low 1 | S. cerevisiae deletion strains, locus YOR080W, strain dia2, active compounds read low 1.01 | S. cerevisiae deletion strains, locus YOR083W, strain WHI5, active compounds read low 1.01 | S. cerevisiae deletion strains, locus YOR106W, strain vam3, active compounds read low 1.03 | S. cerevisiae deletion strains, locus YOR136W, strain idh2, active compounds read low 0.985 | S. cerevisiae deletion strains, locus YOR144C, strain elg1, active compounds read low 1.01 | S. cerevisiae deletion strains, locus YOR184W, strain ser1, active compounds read low 1 | S. cerevisiae deletion strains, locus YOR231W, strain MKK1, active compounds read low 0.992 | S. cerevisiae deletion strains, locus YOR265W, strain rbl2, active compounds read low 1.02 | S. cerevisiae deletion strains, locus YOR270C, strain vph1, active compounds read low 1.08 | S. cerevisiae deletion strains, locus YOR290C, strain snf2, active compounds read low 0.99 | S. cerevisiae deletion strains, locus YOR316C, strain cot1, active compounds read low 0.989 | S. cerevisiae deletion strains, locus YPL051W, strain arl3, active compounds read low 1.01 | S. cerevisiae deletion strains, locus YPL078C, strain atp4, active compounds read low 1.03 | S. cerevisiae deletion strains, locus YPL106C, strain sse1, active compounds read low 1.01 | S. cerevisiae deletion strains, locus YPL240C, strain hsp82, active compounds read low 1.01 | S. cerevisiae deletion strains, locus YPL256C, strain CLN2, active compounds read low 0.98 | S. cerevisiae deletion strains, locus YPR119W, strain clb2, active compounds read low 0.978 | S. cerevisiae deletion strains, locus YPR141C, strain kar3, active compounds read low 0.976 | S. cerevisiae deletion strains, locus YPR163C, strain tif3, active compounds read low 0.991 | S. cerevisiae deletion strains, locus YPR167C, strain met16, active compounds read low 0.987 | S. cerevisiae deletion strains, strain wtn01, active compounds read low 0.992 | S. cerevisiae strains, strain wild type, active compounds read low 1.01

Reference: PubChem BioAssay AID1159580 (chemical genetic matrix, 2015)
